According to the supplement of paper PMC11732987, “Enantioselective OTUD7B fragment discovery through chemoproteomics screening and high-throughput optimisation” (Communications Chemistry, 2025):

Legend:
Test in all cases: log2 ratio of Biotin-Ahx-Ub-VS probe labelling (fragment/DMSO); higher = less target engagement (more negative = stronger competition), active = hit call of the paper (q ≤ 0.05, log2 ratio ≤ -1)
Conditions in all cases: compound concentration: 200 uM; treatment time: 3 h
USP34 = USP34 (UniProt Q70CQ2)
Sequence of USP34 (Q70CQ2 whole entry, the tested form may be a part): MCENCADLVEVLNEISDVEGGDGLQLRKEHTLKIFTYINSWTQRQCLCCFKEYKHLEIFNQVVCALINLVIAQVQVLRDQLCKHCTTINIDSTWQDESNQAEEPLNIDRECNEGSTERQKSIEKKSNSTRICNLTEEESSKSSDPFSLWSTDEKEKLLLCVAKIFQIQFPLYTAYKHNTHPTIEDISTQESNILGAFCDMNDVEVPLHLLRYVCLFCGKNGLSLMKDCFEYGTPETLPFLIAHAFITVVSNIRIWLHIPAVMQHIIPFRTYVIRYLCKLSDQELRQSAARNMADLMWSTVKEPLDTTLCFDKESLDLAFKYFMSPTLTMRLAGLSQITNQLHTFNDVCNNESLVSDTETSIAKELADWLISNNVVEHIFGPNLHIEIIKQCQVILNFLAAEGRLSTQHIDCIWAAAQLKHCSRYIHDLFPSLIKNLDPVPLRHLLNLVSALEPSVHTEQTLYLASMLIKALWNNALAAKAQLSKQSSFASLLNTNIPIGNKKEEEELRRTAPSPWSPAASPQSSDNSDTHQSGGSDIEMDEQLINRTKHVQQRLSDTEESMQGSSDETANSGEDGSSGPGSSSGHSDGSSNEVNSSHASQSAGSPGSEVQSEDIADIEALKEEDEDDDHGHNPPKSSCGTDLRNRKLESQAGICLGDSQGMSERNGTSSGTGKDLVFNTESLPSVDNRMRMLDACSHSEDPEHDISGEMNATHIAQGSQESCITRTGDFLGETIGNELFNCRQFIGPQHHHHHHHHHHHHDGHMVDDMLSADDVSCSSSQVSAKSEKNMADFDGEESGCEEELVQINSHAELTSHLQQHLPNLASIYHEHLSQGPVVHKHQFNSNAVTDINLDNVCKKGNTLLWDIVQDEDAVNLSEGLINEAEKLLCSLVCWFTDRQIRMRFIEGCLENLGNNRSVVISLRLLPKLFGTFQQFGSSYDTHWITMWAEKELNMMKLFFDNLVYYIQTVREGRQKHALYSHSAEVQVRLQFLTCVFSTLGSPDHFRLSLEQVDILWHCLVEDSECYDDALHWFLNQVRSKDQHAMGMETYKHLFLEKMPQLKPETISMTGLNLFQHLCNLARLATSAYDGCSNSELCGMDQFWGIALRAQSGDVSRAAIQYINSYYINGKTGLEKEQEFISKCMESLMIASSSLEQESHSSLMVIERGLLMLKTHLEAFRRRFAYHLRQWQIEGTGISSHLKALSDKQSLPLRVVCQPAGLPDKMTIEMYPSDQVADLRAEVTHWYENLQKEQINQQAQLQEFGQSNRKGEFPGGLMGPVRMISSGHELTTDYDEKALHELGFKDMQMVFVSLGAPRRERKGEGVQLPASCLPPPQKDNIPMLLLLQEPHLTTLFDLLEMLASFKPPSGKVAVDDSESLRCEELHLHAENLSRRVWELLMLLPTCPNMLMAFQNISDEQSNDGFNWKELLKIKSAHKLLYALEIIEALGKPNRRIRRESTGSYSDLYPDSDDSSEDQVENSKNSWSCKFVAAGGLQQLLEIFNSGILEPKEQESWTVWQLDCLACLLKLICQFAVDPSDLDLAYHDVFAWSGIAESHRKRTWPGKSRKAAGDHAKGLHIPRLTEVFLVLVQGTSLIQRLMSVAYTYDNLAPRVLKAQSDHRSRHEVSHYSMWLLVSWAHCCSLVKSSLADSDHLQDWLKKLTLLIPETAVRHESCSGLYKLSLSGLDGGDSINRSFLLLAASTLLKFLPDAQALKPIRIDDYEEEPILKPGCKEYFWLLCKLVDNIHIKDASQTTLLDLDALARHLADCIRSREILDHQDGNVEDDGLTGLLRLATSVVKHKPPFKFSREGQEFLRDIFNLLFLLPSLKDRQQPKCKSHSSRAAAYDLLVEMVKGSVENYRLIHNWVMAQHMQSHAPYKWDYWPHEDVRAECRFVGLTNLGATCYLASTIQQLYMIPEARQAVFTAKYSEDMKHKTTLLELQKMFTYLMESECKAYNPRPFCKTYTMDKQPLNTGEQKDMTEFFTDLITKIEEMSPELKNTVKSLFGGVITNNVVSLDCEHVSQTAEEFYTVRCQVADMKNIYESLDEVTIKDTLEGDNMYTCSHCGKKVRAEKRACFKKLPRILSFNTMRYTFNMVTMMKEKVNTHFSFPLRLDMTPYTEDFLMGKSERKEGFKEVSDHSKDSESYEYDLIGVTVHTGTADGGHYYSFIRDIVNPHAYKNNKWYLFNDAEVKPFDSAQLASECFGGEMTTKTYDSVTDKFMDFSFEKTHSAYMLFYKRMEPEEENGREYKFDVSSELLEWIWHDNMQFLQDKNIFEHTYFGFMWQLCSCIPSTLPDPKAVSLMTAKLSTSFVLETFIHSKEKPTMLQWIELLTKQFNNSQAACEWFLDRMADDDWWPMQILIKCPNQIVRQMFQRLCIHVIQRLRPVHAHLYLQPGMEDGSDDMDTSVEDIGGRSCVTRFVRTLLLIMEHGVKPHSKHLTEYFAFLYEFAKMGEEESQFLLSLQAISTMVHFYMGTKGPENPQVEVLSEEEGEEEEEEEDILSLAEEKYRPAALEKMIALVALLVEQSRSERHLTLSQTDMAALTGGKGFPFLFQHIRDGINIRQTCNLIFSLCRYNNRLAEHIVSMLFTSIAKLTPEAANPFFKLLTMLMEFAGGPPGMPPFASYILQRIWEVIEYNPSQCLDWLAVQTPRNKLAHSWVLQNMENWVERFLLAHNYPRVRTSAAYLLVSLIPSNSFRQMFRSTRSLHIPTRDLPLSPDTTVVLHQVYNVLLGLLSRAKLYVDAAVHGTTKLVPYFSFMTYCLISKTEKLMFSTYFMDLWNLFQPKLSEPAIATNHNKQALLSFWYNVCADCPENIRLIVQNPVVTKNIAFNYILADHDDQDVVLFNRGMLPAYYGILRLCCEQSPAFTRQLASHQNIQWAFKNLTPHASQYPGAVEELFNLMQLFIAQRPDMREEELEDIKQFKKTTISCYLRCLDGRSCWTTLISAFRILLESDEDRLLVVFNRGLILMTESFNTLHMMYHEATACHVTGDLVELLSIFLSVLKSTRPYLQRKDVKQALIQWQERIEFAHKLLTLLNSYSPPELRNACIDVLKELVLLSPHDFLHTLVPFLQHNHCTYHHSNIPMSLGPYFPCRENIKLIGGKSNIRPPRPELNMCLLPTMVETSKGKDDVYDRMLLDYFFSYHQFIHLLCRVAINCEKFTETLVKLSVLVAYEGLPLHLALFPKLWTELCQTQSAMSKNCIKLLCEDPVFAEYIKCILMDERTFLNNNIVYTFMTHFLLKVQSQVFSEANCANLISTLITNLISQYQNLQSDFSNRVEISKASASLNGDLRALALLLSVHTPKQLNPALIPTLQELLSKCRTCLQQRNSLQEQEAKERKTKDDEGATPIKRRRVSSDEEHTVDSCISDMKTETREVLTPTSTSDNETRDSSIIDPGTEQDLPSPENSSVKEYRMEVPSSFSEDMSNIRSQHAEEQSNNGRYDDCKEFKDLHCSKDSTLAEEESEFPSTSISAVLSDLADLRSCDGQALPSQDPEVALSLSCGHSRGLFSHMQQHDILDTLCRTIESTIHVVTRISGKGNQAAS
How it was run: (§1)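 The table lists average log2 ratios of fragment over vehicle, from an unpaired t-test on global-median-normalised Spectronaut label-free quantities. Proteins with ≥2 unique peptides were used. Samples were HEK293T lysate (495 µg) treated in triplicate with fragment at 200 µM or vehicle for 3 h, then with Biotin-Ahx-Ub-VS (0.5 µM final) for 1 h, with labelled DUBs NeutrAvidin-enriched and run by diaPASEF LC-MS/MS.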

USP36 = molecular target: T1, USP36 (UniProt Q9P275)
T1 sequence (whole entry): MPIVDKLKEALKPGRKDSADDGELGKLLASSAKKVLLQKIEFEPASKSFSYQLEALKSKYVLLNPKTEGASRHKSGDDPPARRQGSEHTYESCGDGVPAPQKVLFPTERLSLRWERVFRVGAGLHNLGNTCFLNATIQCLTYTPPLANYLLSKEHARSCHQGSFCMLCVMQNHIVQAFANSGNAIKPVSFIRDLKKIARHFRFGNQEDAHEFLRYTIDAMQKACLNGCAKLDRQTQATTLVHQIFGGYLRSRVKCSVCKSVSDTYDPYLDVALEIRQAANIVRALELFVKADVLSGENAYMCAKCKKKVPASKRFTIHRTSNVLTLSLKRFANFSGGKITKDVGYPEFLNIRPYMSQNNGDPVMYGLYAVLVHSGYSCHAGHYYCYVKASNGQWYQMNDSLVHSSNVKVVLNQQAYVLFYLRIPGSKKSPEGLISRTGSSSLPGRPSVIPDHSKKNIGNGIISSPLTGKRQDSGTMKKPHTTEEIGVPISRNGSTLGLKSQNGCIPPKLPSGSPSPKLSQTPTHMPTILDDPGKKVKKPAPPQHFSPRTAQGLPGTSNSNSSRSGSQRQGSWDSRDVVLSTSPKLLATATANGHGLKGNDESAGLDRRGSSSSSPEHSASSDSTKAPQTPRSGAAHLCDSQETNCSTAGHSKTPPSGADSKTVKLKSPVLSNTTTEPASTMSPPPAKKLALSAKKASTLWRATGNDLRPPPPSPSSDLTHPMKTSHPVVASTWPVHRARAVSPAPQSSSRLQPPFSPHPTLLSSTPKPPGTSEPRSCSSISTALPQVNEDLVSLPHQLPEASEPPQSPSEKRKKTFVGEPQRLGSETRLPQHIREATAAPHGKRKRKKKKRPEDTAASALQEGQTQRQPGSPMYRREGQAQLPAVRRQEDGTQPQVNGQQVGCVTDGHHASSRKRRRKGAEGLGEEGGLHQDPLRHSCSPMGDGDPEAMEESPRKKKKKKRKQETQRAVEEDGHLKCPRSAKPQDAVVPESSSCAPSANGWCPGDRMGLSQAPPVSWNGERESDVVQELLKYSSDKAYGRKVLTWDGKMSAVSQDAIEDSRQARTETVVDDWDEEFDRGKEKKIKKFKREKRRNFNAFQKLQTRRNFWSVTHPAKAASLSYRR
How it was run: as §1

USP38 = molecular target: T2, USP38 (UniProt Q8NB14)
T2 sequence (whole entry): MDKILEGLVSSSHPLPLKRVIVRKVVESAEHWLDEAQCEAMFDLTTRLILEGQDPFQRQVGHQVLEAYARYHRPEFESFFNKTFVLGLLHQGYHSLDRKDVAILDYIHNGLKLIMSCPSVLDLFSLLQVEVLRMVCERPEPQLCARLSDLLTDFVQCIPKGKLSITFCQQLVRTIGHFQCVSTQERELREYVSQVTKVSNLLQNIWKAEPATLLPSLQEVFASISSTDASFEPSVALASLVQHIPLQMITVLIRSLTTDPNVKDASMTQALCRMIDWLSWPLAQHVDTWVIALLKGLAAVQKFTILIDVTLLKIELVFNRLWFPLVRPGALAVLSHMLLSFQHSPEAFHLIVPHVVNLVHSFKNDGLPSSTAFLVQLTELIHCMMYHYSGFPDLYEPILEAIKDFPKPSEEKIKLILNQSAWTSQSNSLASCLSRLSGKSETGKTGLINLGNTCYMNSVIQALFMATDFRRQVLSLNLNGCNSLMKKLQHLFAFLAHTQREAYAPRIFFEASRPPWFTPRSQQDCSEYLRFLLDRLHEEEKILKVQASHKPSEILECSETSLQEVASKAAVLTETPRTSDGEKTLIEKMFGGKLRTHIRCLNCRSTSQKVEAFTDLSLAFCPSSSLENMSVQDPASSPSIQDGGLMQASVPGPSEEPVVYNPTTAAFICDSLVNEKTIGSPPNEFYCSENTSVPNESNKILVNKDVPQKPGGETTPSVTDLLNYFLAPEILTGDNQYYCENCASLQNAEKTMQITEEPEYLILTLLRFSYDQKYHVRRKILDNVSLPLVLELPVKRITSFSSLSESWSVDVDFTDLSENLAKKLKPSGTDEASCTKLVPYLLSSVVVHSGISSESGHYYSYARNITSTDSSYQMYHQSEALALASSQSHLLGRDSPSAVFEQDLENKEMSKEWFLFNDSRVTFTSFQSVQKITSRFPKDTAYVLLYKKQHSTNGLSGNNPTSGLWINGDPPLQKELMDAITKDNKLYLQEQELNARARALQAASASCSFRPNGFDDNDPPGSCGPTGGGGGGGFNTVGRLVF
How it was run: as §1

USP39 = molecular target: T3, USP39 (UniProt Q53GS9)
T3 sequence (whole entry): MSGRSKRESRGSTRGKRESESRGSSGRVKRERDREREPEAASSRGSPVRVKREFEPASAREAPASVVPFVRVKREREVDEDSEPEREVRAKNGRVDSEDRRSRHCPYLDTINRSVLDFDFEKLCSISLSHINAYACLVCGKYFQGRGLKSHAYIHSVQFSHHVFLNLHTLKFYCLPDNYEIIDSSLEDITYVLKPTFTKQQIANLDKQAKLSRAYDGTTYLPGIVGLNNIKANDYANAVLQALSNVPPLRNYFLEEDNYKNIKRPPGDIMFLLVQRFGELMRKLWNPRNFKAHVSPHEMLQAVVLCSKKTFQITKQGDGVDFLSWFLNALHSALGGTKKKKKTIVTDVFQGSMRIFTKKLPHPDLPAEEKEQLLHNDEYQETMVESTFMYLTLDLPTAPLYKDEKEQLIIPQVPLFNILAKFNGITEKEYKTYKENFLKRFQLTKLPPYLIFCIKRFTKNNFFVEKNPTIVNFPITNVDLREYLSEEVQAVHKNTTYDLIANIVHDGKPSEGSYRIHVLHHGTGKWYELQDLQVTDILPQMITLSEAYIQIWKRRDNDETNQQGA
How it was run: as §1

USP4 = molecular target: T4, USP4 (UniProt Q13107)
T4 sequence (whole entry): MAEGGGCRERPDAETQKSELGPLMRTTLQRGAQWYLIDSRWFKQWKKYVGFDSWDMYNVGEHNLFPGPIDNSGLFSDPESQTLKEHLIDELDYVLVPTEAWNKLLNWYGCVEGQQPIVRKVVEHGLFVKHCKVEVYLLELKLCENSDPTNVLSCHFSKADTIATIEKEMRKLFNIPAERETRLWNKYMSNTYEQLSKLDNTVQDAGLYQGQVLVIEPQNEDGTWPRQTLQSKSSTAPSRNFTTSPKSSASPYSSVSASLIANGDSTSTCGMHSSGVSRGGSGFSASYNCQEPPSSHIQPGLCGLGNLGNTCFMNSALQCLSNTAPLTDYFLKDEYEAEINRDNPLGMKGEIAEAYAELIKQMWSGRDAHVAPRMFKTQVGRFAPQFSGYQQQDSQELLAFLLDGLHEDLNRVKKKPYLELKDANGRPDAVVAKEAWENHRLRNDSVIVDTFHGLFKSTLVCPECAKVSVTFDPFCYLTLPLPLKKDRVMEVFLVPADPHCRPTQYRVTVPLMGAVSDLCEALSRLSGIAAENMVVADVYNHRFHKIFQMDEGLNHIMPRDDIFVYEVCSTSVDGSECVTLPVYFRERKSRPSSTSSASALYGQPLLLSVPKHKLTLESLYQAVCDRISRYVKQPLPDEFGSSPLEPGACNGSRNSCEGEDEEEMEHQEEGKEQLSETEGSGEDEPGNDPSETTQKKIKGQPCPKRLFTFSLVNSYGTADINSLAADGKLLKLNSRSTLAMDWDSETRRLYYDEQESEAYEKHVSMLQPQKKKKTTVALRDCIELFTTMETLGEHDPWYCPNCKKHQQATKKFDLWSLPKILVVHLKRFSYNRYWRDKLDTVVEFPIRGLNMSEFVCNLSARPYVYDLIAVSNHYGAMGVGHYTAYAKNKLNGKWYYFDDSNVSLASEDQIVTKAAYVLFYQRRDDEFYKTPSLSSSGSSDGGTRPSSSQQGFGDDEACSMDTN
How it was run: as §1

Measured: log2 ratio of Biotin-Ahx-Ub-VS probe labelling

Cl.Cn1nc2c(c1CNC(=O)CCl)CCCC2
inactive: USP34 -0.177 | USP36 -0.0094 | USP38 0.0557 | USP39 0.242 | USP4 0.0436
